Sampled rows, rich in hits. Any-hit rate of the full collection: about 10%.
Six1-Eya2 blk – Six1/Eya2 interaction inhibition. Q15475+O00167. AlphaScreen GST-Six1/His-Eya2 binding, biochemical; stronger effect = lower value. activity change, % (test concentration not listed). 360,000 compounds, 0.56% hits; in the data active = activity change below about -65%; inconclusive = mostly about -30% to -63%; note: % is set by controls: 0 for no effect and ±100 for the full control effect
Target sequence (O00167 whole entry, looked up): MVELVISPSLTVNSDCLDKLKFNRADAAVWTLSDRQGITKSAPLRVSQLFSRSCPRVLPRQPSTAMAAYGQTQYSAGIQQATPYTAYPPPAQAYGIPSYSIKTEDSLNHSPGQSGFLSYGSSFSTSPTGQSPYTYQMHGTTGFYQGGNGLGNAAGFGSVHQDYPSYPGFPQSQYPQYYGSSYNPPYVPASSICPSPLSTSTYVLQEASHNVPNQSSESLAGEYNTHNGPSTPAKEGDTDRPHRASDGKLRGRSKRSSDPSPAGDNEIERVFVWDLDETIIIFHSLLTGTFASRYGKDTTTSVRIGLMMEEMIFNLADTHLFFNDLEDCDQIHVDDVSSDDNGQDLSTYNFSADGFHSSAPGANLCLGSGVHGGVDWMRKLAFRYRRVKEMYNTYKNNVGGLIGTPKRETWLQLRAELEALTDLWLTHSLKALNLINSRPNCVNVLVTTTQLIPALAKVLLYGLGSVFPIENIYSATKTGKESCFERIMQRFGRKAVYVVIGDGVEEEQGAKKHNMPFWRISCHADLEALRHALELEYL
Target sequence (Q15475 whole entry, looked up): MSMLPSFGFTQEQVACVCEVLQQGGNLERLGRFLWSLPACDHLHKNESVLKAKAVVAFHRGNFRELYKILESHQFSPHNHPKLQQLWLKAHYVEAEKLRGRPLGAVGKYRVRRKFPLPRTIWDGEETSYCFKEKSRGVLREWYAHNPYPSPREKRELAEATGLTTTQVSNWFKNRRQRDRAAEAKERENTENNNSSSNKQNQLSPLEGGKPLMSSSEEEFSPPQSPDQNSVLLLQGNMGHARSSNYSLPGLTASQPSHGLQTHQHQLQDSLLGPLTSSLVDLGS
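Compounds are tested against tagged Six1 and Eya2 proteins bridged by glutathione donor and nickel acceptor beads; after a one-hour incubation at 37 °C without light, AlphaScreen emission is recorded.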
HP1b chromo inh – HP1-beta chromodomain-methylated histone interaction inhibition; P83916; AlphaScreen HP1-beta / biotin-H3K9me3 peptide binding; Potency, µM (highest dose often 114 µM), for inactives: at the highest dose activity change, negative = inhibition, actives largely listed as inhibitors; 390,000 compounds, 0.56% hits; note: potency is the fitted concentration of half-maximal effect; nearly all actives have a fitted effect of over 70% in size
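Compound inhibition of the preformed complex between 50 nM HP1-beta and 50 nM biotinylated H3K9me3 peptide was read by AlphaScreen. Buffer was PBS pH 7.4 with 0.01% Tween-20. Incubations ran 30 min at room temperature, with 10 ug/mL donor/acceptor beads.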
BAZ2B inh – blocks human BAZ2B; Q9UIF8; AlphaScreen BAZ2B-H3K14Ac peptide displacement; 360,000 compounds, 4.4% hits; Potency, µM (highest dose often 114 µM), for inactives: at the highest dose activity change, negative = inhibition, usual class: inhibitors; note: potency is the fitted concentration of half-maximal effect; % is set by controls: 0 for no effect and ±100 for the full control effect; nearly all actives have a fitted effect of over 60% in size
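Protein-peptide AlphaScreen: BAZ2B 50 nM, b-H3K14Ac 50 nM, 1x PBS pH 7.4 + 0.01% Tween-20. Preincubation 30 min RT; cpd 30 min RT (top 110 uM); beads 20 min RT, light-protected.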
CtBP-E1A inh – CtBP/E1A binding inhibition; AlphaScreen GST-E1A/His-CtBP binding, 1536-well; stronger effect = lower value; activity change, % (test concentration not listed); 340,000 compounds, 0.49% hits; in the data active = activity change below about -65%; inconclusive = mostly about -30% to -63%; note: % is set by controls: 0 for no effect and ±100 for the full control effect
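AlphaScreen with 125 nM GST-E1A and 125 nM His-CtBP (5X stocks) in Tris pH 8.0, 300 mM NaCl, BSA, Tween 20, TCEP. Compounds preincubated 2 h at 37 deg C, then glutathione donor/nickel acceptor beads added for 1 h at 37 deg C in dark.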
G9a block – G9a (human) methyltransferase inhibition; G9a H3K9 monomethylation, AlphaScreen, 2 h; Potency, µM (top dose mostly 102 µM), for the others: at the top dose activity, negative = inhibition, most hits filed as inhibitors; 350,000 compounds, 8.8% hits; note: potency is the fitted concentration of half-maximal effect; % is set by controls: 0 for no effect and ±100 for the full control effect; nearly all actives have a fitted effect of over 75% in size
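Using a bead-based AlphaScreen, monomethylated H3K9 product from 2 h room-temperature reactions (G9a 20 nM, peptide 500 nM, SAM 20 uM) was detected with 0.5 ug/mL rabbit anti-H3K9me1 antibody.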
JMJD2A Tudor – inhibitors of human JMJD2A Tudor domain; O75164; AlphaScreen JMJD2A-Tudor / H3K4me3 peptide binding; Potency, µM (highest dose often 114 µM), without a hit: at the highest dose activity change, negative = inhibition, actives largely listed as inhibitors; 390,000 compounds, 4.4% hits; AID 504339; note: potency is the fitted concentration of half-maximal effect; % is set by controls: 0 for no effect and ±100 for the full control effect; nearly all actives have a fitted effect of over 50% in size
* marks the source's active call; other numbers are inactive results; u = inconclusive; x = no result shown; [ ] = remark or other dose. Unless noted, calls come from the whole dose curve; as a rule, active = well fitted inhibition curve with a large enough effect; inconclusive = small, poorly fitted or top-dose-only effect; inactive = no such curve, though single readings can be large or run the other way.

SMILES | Six1-Eya2 blk | HP1b chromo inh | BAZ2B inh | CtBP-E1A inh | G9a block | JMJD2A Tudor
COc1cccc(N2CC(NC(=O)c3cc(Cl)ccc3OC)CC2=O)c1 (configuration not stated) | x | -8% | -4% | x | 0%[59 µM] | -9%
CCCOc1ccc(N2C(=O)CC(N3CCN(c4ccccc4OC)CC3)C2=O)cc1 (configuration not stated) | -7 | 44% | -22% | -4 | 45µM* | -13%
Cc1cccn2c(=O)c(/C=C(\C#N)c3nc4ccccc4s3)c(Oc3ccc(Br)cc3)nc12 | x | 49% | 2% | x | u | -15%
CC(C)Oc1ccccc1OCCN(C)C | -3 | u | 45µM* | 0 | 13µM* | 32µM*
CN(C)CC(=O)c1c[nH]c2ccccc12 | 9 | 19% | -23% | 10 | 27%[0.501 µM] | 50µM*
CCn1c(CNC(=O)c2ccc(OC)cc2)nnc1SCC(=O)Nc1cccc(C)c1 | x | 17% | -6% | x | 5%[59 µM] | -21%
C1CCC[C@H]2CCCN3CC[C@H](CCCCCC[C@@H]4CCCN5CC[C@H](CC1)OC45)OC23 | x | x | x | x | 27%[59 µM] | x
CCCc1cc(=O)oc2cc(C)c3c(C(C)(C)C)coc3c12 | x | 10% | -19% | x | -6%[59 µM] | 12%
O=C(O)c1ccc(COc2ccc3c4c(c(=O)oc3c2)CCC4)o1 | -17 | -22% | u | -13 | 40µM* | u
CCOC(=O)N1CCN(Cc2nc3cc(NC(C)=O)ccc3n2C(C)C)CC1 | x | 34% | u | x | -48%[59 µM] | 50µM*
Cc1nn(-c2ccc(F)cc2)c(-n2cccc2)c1C(=O)N1CCN(c2ccc(F)cc2)CC1 | x | 22% | u | x | -35%[59 µM] | -24%
Cc1cccc(C)c1OCC(O)CN1CCN(c2ccccn2)CC1 (configuration not stated) | 5 | 22% | x | 10 | u | -14%
COC(=O)c1ccc(NC(=O)CSc2nc(=O)n(Cc3ccco3)c3c2CCC3)cc1 | x | 15% | -13% | x | -8%[59 µM] | -24%
CN1Cc2c(N3CCOCC3)nc3sc(C(=O)c4ccc(Br)cc4)c(N)c3c2CC1(C)C | -16 | u | 35µM* | -10 | 45µM* | 45µM*
Oc1ccc(-c2n[nH]c(=S)n2Cc2ccco2)cc1 | -10 | -9% | -29% | 9 | 2.8µM* | 3.5µM*
CS(=O)(=O)C1=NSC2=NC(=O)/C(=C\c3ccc(OC(=O)c4ccco4)cc3)C(=N)N21 | x | x | -22% | x | u | x
CCn1cc(C(=O)OCC(=O)Nc2cc(Cl)ccc2C)c(=O)c2ccc(C)nc21 | x | 25% | 2% | x | -34%[59 µM] | -7%
O=C(Nc1ccccc1C(=O)N1CCN(c2cccc(Cl)c2)CC1)C1=CSCCO1 | -1 | -7% | 71µM* | -8 | 32%[59 µM] | -34%
COc1ccc(OC)c(-n2c(=S)[nH]c3c(sc(=S)n3-c3ccccc3C)c2=O)c1 | 2 | -22% | u | 0 | 31%[59 µM] | 89µM*
CCN(CC)c1ccc2c(-c3ccc(S(=O)(=O)O)cc3S(=O)(=O)[O-])c3ccc(=[N+](CC)CC)cc-3oc2c1 | -67* | 45µM* | 7.9µM* | u | 40µM* | u
COc1ccc2nc(CCN(C)C(=O)C3CCC(=O)N(Cc4cccc(F)c4)C3)[nH]c2c1 (configuration not stated) | 1 | 19% | 50µM* | 2 | 7% | -31%
COc1cc2c(cc1OC)C(c1ccc(F)cc1)N(c1ccc(F)cc1)C(=O)C2 (configuration not stated) | x | 60% | 19% | x | 16%[59 µM] | -19%
Cc1ccc(-c2cc(NC(=O)C(C)Oc3ccccc3F)on2)cc1 (configuration not stated) | x | 81% | 17% | x | 12%[59 µM] | 9%
COC(=O)c1c(NC(=O)COc2cccc(C(F)(F)F)c2)sc2c1CCCC2 | x | 0% | 1% | x | 8.9µM* | -5%
O=C(O)c1ccc(S(=O)(=O)N[C@H](Cc2ccc([N+](=O)[O-])cc2)C(=O)O)cc1 | x | x | -37% | x | -24%[12.7 µM] | u
SMILES | Six1-Eya2 blk | HP1b chromo inh | BAZ2B inh | CtBP-E1A inh | G9a block | JMJD2A Tudor
CC1CCN(S(=O)(=O)c2nnc(NC(=O)c3ccccc3Br)s2)CC1 | 4 | 47% | 13% | -12 | 2% | -11%
CCOc1ccc(NC(=O)CN(C)C(=O)c2ccc(NC3CC3)c([N+](=O)[O-])c2)cc1OCC | -12 | -2% | -32% | -9 | u | -22%
COc1ccc(CNC(=O)CN2N=C(c3ccccc3)CCC2=O)c(OC)c1 | x | 33% | 2% | x | 5%[59 µM] | 2%
C=CC[n+]1c(C)csc1Nc1ccc(C(=O)O)cc1 | 3 | 46% | u | x | u | -14%
O=C(Nc1ccccc1)c1cnc2n(c1=O)CCS2 | 9 | 44% | 9% | -19 | 50µM* | -7%
COn1c(-c2ccccc2)nc2c1CCc1c-2no[n+]1[O-] | 6 | 19% | 6% | 8 | 14%[59 µM] | -6%
Clc1ccc(-c2nnc(N3CCCC3)nn2)cc1 | -27 | u | u | -19 | 7.1µM* | -30%
CCOC(=O)c1[nH]c(C)c(CCC(=O)NCc2ccc(OCC)cc2)c1C | x | 20%[57 µM] | -15% | x | -16%[59 µM] | -28%
O=C(CNC(=O)c1ccccc1O)N/N=C/c1cc(Br)ccc1OC(=O)/C=C/c1ccco1 | -85* | 12% | -28% | -95* | 52%[59 µM] | u
O=C(COc1ccccc1/C=C\c1nc(O)c([N+](=O)[O-])c(=O)[nH]1)Nc1ccccc1 | -3 | -10% | u | 0 | 50µM* | -22%
Cc1ccc2nc3c(c(C(=O)O)c2c1)CCC3 | -5 | 4% | -32% | 9 | 50µM* | -30%
Cc1ccc(NC(C)c2cc(Cl)ccc2O)cc1 (configuration not stated) | -16 | -29% | 50µM* | -14 | -38%[59 µM] | u
CSc1ccc(NC(=O)NCCN2CCc3ccccc3C2)cc1 | -22 | -5% | u | -8 | u | u
CCn1c(=N)n(CC(=O)c2ccc(Cl)c(Cl)c2)c2ccccc21 | 67 | 56% | -1% | 25 | 19% | 2%
O=C(Nc1nnc(-c2cccs2)o1)c1cccc(C(F)(F)F)c1 | -7 | 4% | 1% | -12 | 19% | u
Cc1ccccc1S(=O)(=O)NC1OC(=O)C(Cl)=C1Cl (configuration not stated) | -13 | 23% | u | 1 | -13%[59 µM] | u
CCOC(=O)CN1C(=O)NC2(CCCc3ccccc32)C1=O (configuration not stated) | 9 | -1% | 3% | 4 | 10% | -2%
CCCCCCC(=O)N(O)C1CC(=O)N(c2ccc(Br)cc2)C1=O (configuration not stated) | -1 | -65% | -10% | -3 | 0.63µM* | 25µM*
Oc1ccc2oc3c(c2c1/C=N/n1cnnc1)CCCC3 | 5 | 29% | x | 9 | u | -12%
